Data reported in the supplement of paper PMC9950053.
Structures can show the parent of a compound that is named as a salt.

Each compound was assayed on Danio rerio larvae (5 dpf) (assay: combined upward orientation toward moving lines (periods 7-14) minus DMSO control (percentage points); higher = more orientation with moving lines than DMSO larvae). Conditions: 10 µM; exposure time: 3 h pre-incubation + 3 h imaging.
Method: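 Wild-type 5 dpf zebrafish larvae (n=48 per drug, 96-well plates, 28.5 °C) were exposed to Tocris FDA-approved library compounds at 10 µM (0.1% DMSO) for 3 h before and 3 h during imaging. Images were taken every 6 s during visual (moving coloured lines) and acoustic stimuli, and larvae were tracked with the DeepLabCut-based Z-LaP Tracker. Each behavioural measure is the treated-group mean minus the DMSO vehicle control mean (n=844), in percentage points. This mapping covers compounds with 4-character plate codes.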

Question: For `O=c1[nH]c2ccccc2n1C1CCN(CCCC(c2ccc(F)cc2)c2ccc(F)cc2)CC1` [Pimozide], which “combined upward orientation toward moving lines” value is on record?
Answer: The value was -5.82.

Question: `CC(O)(CS(=O)(=O)c1ccc(F)cc1)C(=O)Nc1ccc(C#N)c(C(F)(F)F)c1` (stereo unspecified) [Bicalutamide] was tested. Which “combined upward orientation toward moving lines” value did it give?
Answer: The value was -2.4.

Question: With `N[C@@H]1C[C@H]1c1ccccc1` [Tranylcypromine hydrochloride] as the compound, how does the “combined upward orientation toward moving lines” value read?
Answer: Its value is 1.03.

Question: `CCN(C)C(=O)Oc1cccc([C@H](C)N(C)C)c1` [Rivastigmine tartrate] was tested. Which “combined upward orientation toward moving lines” value did it give?
Answer: Its value is -5.99.

Question: Which “combined upward orientation toward moving lines” value does the source give for `CC[C@@H](C(N)=O)N1CCCC1=O` [Levetiracetam] here?
Answer: Its value is -2.84.

Question: `C=CCN1C[C@H](C(=O)N(CCCN(C)C)C(=O)NCC)C[C@@H]2c3cccc4[nH]cc(c34)C[C@H]21` [Cabergoline] was tested. Which “combined upward orientation toward moving lines” value did it give?
Answer: Its value is -13.9.

Question: For `CN1C[C@H](C(=O)N[C@]2(C)O[C@@]3(O)[C@@H]4CCCN4C(=O)[C@H](Cc4ccccc4)N3C2=O)C[C@@H]2c3cccc4[nH]cc(c34)C[C@H]21` [Dihydroergotamine mesylate], which “combined upward orientation toward moving lines” value is on record?
Answer: The value was -20.6.

Question: For `C=C1C[C@@H]2[C@H](CC[C@]3(C)C(=O)CC[C@@H]23)[C@@]2(C)C=CC(=O)C=C12` [Exemestane], which “combined upward orientation toward moving lines” value is on record?
Answer: Its value is 1.27.

Question: For `CC(C)C[C@H]1C(=O)N2CCC[C@H]2[C@]2(O)O[C@](NC(=O)[C@@H]3C=C4c5cccc6[nH]c(Br)c(c56)C[C@H]4N(C)C3)(C(C)C)C(=O)N12` [Bromocriptine mesylate], which “combined upward orientation toward moving lines” value is on record?
Answer: The value was -39.

Question: Which “combined upward orientation toward moving lines” value does the source give for `COc1cc2c(cc1OC)C1CC(=O)C(CC(C)C)CN1CC2` (stereo unspecified) [Tetrabenazine] here?
Answer: The value was -21.4.

Question: For `Cc1cccc([C@H](C)c2c[nH]cn2)c1C` [Dexmedetomidine hydrochloride], which “combined upward orientation toward moving lines” value is on record?
Answer: The value was -0.0673.
